Here are results for 14 compounds from PubChem BioAssay (NCI).

About 83,000 compounds went through this panel and 20% of them were active in at least one assay; those are over-represented in the sample as a whole.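 Method: cells in 96-well plates; compound added at one concentration; 48 h incubation; percent growth measured; values under 10 scored active.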 Unmarked numbers belong to inactive results. Activity calls are given as the source filed them.

Test systems include NCI/ADR-RES ovarian; T-47D breast; BT-549 breast; MDA-MB-435 melanoma; SW-620 colon; MCF7 breast; HCT-116 colon; HCC-2998 colon; KM12 colon.
Holding throughout (assay): NCI-60 one-dose screen, 48 h (100 = growth as untreated, 0 = no growth, -100 = all killed)
Conditions in all cases: 10 µM unless noted

As to `Cn1cccc1C1CC(=O)N(CCC[Se]C#N)C1=O` (stereo unspecified), the growth is -0.356% (active) in the experiment on NCI/ADR-RES ovarian; 71.7% in the experiment on T-47D breast; -93.5% (active) in the experiment on BT-549 breast; -6.27% (active) with MDA-MB-435 melanoma; 56.7% in the experiment on SW-620 colon; 9.04% (active) with MCF7 breast. Moreover, the figures for the growth with HCT-116 colon, in the experiment with HCC-2998 colon and in the experiment with KM12 colon were 2.78% (active), 83.1% and 12.3%, respectively.

For `COC(=O)[C@@H](C)C[C@H](Cc1ccccc1)NC(=O)c1cccc([C@@H](C[C@H](C(C)C)N(C)C(=O)[C@@H](NC(=O)[C@H]2CCCCN2C)C(C)C)OC(C)=O)n1`, the growth in the experiment on NCI/ADR-RES ovarian was 14.6%; in the experiment with T-47D breast, 47.1%; in the experiment with BT-549 breast it was -12.5% (active); in the experiment on MDA-MB-435 melanoma, -32.2% (active); in the experiment with SW-620 colon, 22%; in the experiment with MCF7 breast, 21.3%. Moreover, the growth was 2.54% (active) with HCT-116 colon, 2.68% (active) in the experiment on HCC-2998 colon and 7.8% (active) in the experiment on KM12 colon.

For `CN1CCC(O)(c2ccc(F)cc2)C(C(=O)c2ccc(F)cc2)C1` (stereo unspecified), the growth in the experiment on NCI/ADR-RES ovarian was 103%; in the experiment on T-47D breast it was 94.7%; with BT-549 breast it was 96%; in the experiment on MDA-MB-435 melanoma, 110%; with SW-620 colon it was 99%; in the experiment with MCF7 breast it was 85.3%. Besides, the growth in the experiment on HCT-116 colon is 101%; in the experiment on HCC-2998 colon, 101%; with KM12 colon, 105%.

As for `COC(=O)C1CCC(NC(=O)c2csc([C@@H](C[C@H](C(C)C)N(C)C(=O)[C@@H](NC(=O)[C@H]3CCCCN3C)C(C)C)OC(C)=O)n2)CC1` (stereo partly specified), the growth is 11.8% in the experiment on NCI/ADR-RES ovarian; 64.4% in the experiment with T-47D breast; -20.7% (active) in the experiment on BT-549 breast; -48.5% (active) in the experiment on MDA-MB-435 melanoma; 28.1% in the experiment on SW-620 colon; 19.4% with MCF7 breast. Besides, the growth with HCT-116 colon was 5.04% (active); in the experiment on HCC-2998 colon it was 20.2%; with KM12 colon, 9.7% (active).

With `COC(=O)N[C@H]1CCc2c(Br)c(OC)c(OC)c(OC)c2-c2ccc(SC)c(=O)cc21`, the growth is 7.33% (active) in the experiment with NCI/ADR-RES ovarian; 50.5% in the experiment with T-47D breast; 17.1% with BT-549 breast; -55.7% (active) in the experiment with MDA-MB-435 melanoma; 17.5% in the experiment on SW-620 colon; 12.8% with MCF7 breast. Further, the results for the growth in the experiment with HCT-116 colon, in the experiment with HCC-2998 colon and with KM12 colon were 3.67% (active), 17.2% and -4.65% (active), respectively.

As for `COc1ccc(/C=C/c2cc(OC)c(OC)c(OC)c2)cc1NC(=O)/C=C/c1ccc(F)cc1`, the growth is -3.74% (active) in the experiment with NCI/ADR-RES ovarian; 32.1% in the experiment with T-47D breast; 35.1% in the experiment with BT-549 breast; -41.4% (active) in the experiment on MDA-MB-435 melanoma; 30.5% with SW-620 colon; 20.6% in the experiment on MCF7 breast. Further, the growth is 23% in the experiment on HCT-116 colon, 17.2% with HCC-2998 colon and 25% in the experiment with KM12 colon.

As to `CC(=O)O[C@H](C[C@H](C(C)C)N(C)C(=O)[C@@H](NC(=O)[C@H]1CCCCN1C)C(C)C)c1nc(C(=O)NC2CCC(C(=O)O)CC2)cs1` (stereo partly specified), the growth is 96.8% with NCI/ADR-RES ovarian; 50.4% with T-47D breast; 45.6% with BT-549 breast; -28.9% (active) in the experiment on MDA-MB-435 melanoma; 32.6% with SW-620 colon; 18.5% in the experiment with MCF7 breast. For the same compound, the growth in the experiment with HCT-116 colon is 34.8%; in the experiment on HCC-2998 colon, 83.7%; in the experiment with KM12 colon, 39.2%.

With `O=C([O][Hg][c]1ccccc1)c1ccccc1`, the growth in the experiment with NCI/ADR-RES ovarian is 37.9%; in the experiment on T-47D breast, -37.8% (active); with BT-549 breast, -92.7% (active); in the experiment on MDA-MB-435 melanoma it was -86.6% (active); in the experiment on SW-620 colon, -49.6% (active); in the experiment on MCF7 breast it was -57.7% (active). Besides, the growth in the experiment with HCT-116 colon is -82.5% (active); in the experiment with HCC-2998 colon, 51%; with KM12 colon, 87.6%.

For `COc1cc(/C=C\c2cc(OC)c(OC)c(OC)c2)cc(N/C=C\C(=O)c2cc(OC)c(OC)c(OC)c2)c1OC`, the growth is 19.5% with NCI/ADR-RES ovarian; -3% (active) in the experiment on T-47D breast; 43.9% in the experiment with BT-549 breast; -37.3% (active) in the experiment with MDA-MB-435 melanoma; 28.2% in the experiment on SW-620 colon; 15.1% in the experiment on MCF7 breast. In addition, the results for the growth in the experiment on HCT-116 colon, with HCC-2998 colon and in the experiment with KM12 colon were 17.8%, 53.6% and 21.8%, respectively.

Regarding `Cc1ccc(C(=O)NCCCOc2ccc(N)cc2Cl)cc1S(=O)(=O)F`, the growth with NCI/ADR-RES ovarian was 103%; in the experiment on T-47D breast, 81.9%; with BT-549 breast it was 98%; in the experiment on MDA-MB-435 melanoma, 90.9%; with SW-620 colon, 104%; with MCF7 breast, 103%. For the same compound, the growth with HCT-116 colon was 98.9%; with HCC-2998 colon it was 106%; in the experiment with KM12 colon, 90.8%.

`CN(C)CC(C(=O)Cc1ccccc1)c1ccccc1` (stereo unspecified): the growth with NCI/ADR-RES ovarian is 76.5%; in the experiment with T-47D breast, -37.8% (active); in the experiment on BT-549 breast, 76.3%; with MDA-MB-435 melanoma, 26.8%; in the experiment with SW-620 colon, 20.6%; with MCF7 breast it was 1.13% (active). Further, the growth with HCT-116 colon was 2.48% (active); with HCC-2998 colon it was 116%; in the experiment with KM12 colon, -1.54% (active).

On to `Clc1ccc2nnnn2n1`, for which the growth is 59.2% with NCI/ADR-RES ovarian; 57.4% with T-47D breast; 29.1% in the experiment on BT-549 breast; -1.91% (active) in the experiment with MDA-MB-435 melanoma; 24.5% in the experiment on SW-620 colon; 19.2% with MCF7 breast. For the same compound, the growth in the experiment with HCT-116 colon was -15.9% (active); with HCC-2998 colon it was 107%; in the experiment with KM12 colon, -38% (active).

As for `C=C(C)[C@@]12OC3(/C=C/C=C/CCCCC)O[C@@H]1[C@@H]1[C@@H]4O[C@]4(CO)[C@@H](O)[C@]4(O)C(=O)C(C)=C[C@H]4[C@@]1(O3)[C@H](C)[C@H]2OC(=O)c1ccccc1`, the growth in the experiment with NCI/ADR-RES ovarian is 69.4%; with T-47D breast, 81.7%; in the experiment on BT-549 breast, 83%; with MDA-MB-435 melanoma, 40.5%; with SW-620 colon, 58.9%; with MCF7 breast, 38.7%. Moreover, the figures for the growth with HCT-116 colon, in the experiment on HCC-2998 colon and in the experiment on KM12 colon were 49.7%, -3.12% (active) and 9.5% (active), respectively.

Consider `CCC(=O)Nc1ccc(Cl)c(Cl)c1`, for which the growth with NCI/ADR-RES ovarian was 102%; with T-47D breast, 87.3%; in the experiment on BT-549 breast it was 113%; in the experiment with MDA-MB-435 melanoma, 107%; in the experiment with SW-620 colon, 101%; with MCF7 breast it was 93.1%. In addition, the figures for the growth in the experiment on HCT-116 colon, with HCC-2998 colon and in the experiment on KM12 colon were 99.1%, 93.9% and 99.9%, respectively.
